# In paper PMC7862700, “An all-to-all approach to the identification of sequence-specific readers for epigenetic DNA modifications on cytosine”:
# Assays:
# Experiment in all cases: DAPPL (digital affinity profiling via proximity ligation, sequencing); 10 mM Tris-HCl pH 7.5, 50 mM NaCl, 1 mM DTT, 4% glycerol, room temperature, 30 min; GST-TFs on glutathione beads, 16-mer random dsDNA library, 0.1% formaldehyde crosslink after washing; high values mean tight binding
# Conditions in all cases: protein: recombinant; tags: N-terminal GST; dsDNA, one strand shown
# [1] = biological target: T1, FLI1 (Homo sapiens, UniProt Q01543 1-452)
# T1 sequence: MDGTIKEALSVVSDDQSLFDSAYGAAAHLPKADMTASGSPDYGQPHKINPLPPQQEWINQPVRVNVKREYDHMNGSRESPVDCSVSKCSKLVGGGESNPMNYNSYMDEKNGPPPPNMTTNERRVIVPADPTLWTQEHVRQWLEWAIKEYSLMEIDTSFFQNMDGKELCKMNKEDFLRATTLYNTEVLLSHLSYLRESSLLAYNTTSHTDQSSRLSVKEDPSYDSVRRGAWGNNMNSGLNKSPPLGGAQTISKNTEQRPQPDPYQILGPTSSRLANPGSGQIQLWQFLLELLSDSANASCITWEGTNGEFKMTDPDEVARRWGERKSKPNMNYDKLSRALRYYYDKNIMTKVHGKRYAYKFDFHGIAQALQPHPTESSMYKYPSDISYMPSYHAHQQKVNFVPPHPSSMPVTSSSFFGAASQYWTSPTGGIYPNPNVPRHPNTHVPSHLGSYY
# Method in brief: (§1)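 Yeast served to express human transcription factors as GST fusions, which were then captured on glutathione beads and labelled with DNA barcodes. Pooled with a tag-only sample, they were incubated with 200 nmole of a 16-mer random double-stranded DNA library for 30 min at room temperature in Tris/NaCl/DTT/glycerol buffer, washed, crosslinked with 0.1% formaldehyde, ligated by proximity, amplified by PCR and sequenced. Dividing each hexamer's read frequency for a factor by its frequency for the tag-only sample gives the binding signal.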
# [2] = biological target: T2, ELK1 (Homo sapiens, UniProt P19419 1-428)
# T2 sequence: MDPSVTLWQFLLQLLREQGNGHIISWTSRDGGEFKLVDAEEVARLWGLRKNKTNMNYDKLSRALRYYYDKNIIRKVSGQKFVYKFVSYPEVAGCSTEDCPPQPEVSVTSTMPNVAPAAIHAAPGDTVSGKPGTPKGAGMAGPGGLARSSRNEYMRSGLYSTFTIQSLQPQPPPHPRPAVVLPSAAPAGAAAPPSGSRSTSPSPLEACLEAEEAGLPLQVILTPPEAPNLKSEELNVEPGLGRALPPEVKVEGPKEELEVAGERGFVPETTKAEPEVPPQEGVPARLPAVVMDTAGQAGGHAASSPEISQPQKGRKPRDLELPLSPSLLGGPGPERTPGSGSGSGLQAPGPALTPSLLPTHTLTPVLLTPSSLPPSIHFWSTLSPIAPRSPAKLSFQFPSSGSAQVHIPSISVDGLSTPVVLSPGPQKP
# Method in brief: as §1
# [3] = biological target: T3, GABPA (Homo sapiens, UniProt Q06546 1-454)
# T3 sequence: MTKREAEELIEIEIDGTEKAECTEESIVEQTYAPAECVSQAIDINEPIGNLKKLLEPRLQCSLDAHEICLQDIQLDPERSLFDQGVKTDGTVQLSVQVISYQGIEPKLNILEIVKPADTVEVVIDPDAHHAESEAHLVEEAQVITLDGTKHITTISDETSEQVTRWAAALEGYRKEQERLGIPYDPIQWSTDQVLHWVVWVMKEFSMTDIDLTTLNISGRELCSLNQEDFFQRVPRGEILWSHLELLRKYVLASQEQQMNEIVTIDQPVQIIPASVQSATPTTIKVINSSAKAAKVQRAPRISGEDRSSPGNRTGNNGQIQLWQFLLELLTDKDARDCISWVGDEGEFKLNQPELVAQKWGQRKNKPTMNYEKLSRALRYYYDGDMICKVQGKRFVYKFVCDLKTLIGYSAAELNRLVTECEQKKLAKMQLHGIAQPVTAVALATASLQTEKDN
# Method in brief: as §1
# [4] = biological target: T4, ERG (Homo sapiens, UniProt P11308 1-479)
# T4 sequence: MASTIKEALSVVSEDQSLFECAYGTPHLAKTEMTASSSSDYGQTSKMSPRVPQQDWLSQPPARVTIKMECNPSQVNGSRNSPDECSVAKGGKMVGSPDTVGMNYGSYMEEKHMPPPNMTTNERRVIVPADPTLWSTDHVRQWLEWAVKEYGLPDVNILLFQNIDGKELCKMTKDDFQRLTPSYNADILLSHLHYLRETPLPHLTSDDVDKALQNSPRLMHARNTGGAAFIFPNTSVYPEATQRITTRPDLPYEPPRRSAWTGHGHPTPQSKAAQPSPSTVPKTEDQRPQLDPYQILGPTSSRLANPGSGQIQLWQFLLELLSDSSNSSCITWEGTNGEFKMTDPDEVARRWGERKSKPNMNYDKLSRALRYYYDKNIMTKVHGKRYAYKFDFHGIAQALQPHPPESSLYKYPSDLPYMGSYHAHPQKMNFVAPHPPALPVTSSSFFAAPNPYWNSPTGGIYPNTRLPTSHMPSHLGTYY
# Method in brief: as §1
# [5] = biological target: ELF1 (Homo sapiens, UniProt P32519 1-619)
# ELF1, sequence (P32519 whole entry): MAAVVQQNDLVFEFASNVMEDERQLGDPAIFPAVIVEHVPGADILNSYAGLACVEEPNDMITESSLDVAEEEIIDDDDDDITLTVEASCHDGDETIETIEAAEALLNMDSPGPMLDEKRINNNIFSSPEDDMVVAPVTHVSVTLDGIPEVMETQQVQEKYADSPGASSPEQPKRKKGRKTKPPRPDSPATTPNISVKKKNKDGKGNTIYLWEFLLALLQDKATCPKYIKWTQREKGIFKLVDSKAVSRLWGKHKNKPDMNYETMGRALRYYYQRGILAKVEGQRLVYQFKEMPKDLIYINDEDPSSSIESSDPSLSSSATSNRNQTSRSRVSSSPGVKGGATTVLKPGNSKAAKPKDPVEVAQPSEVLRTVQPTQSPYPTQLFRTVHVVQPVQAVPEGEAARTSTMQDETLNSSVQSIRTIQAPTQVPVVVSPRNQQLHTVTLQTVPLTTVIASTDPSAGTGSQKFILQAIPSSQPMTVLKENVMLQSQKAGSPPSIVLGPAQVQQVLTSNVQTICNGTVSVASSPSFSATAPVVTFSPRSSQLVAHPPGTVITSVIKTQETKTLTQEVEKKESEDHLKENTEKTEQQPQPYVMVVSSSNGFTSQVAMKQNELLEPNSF
# Method in brief: as §1
# [6] = biological target: T5, EHF (Homo sapiens, UniProt Q9NZC4 1-300)
# T5 sequence: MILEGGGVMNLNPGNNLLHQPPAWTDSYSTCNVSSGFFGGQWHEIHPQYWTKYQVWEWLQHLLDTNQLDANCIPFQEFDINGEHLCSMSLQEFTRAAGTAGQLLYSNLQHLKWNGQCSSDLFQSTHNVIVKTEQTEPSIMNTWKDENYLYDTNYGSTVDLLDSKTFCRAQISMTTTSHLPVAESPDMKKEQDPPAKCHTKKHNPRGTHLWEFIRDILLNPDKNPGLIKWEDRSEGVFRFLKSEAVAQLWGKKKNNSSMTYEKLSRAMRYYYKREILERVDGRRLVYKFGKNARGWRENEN
# Method in brief: as §1
# [7] = biological target: SPI1 (Homo sapiens, UniProt P17947 1-270)
# Method in brief: as §1
# [8] = biological target: SPIB (Homo sapiens, UniProt Q01892 1-262)
# SPIB, sequence (Q01892 whole entry): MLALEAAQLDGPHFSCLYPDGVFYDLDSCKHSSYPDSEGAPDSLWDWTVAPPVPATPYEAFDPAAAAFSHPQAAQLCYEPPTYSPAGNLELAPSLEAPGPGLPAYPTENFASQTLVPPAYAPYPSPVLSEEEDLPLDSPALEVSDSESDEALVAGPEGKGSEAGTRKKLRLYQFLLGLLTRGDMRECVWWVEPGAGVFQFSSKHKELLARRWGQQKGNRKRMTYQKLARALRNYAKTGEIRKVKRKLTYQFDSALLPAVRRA
# Method in brief: as §1
# [9] = biological target: T6, ELK3 (Homo sapiens, UniProt P41970 1-407)
# T6 sequence: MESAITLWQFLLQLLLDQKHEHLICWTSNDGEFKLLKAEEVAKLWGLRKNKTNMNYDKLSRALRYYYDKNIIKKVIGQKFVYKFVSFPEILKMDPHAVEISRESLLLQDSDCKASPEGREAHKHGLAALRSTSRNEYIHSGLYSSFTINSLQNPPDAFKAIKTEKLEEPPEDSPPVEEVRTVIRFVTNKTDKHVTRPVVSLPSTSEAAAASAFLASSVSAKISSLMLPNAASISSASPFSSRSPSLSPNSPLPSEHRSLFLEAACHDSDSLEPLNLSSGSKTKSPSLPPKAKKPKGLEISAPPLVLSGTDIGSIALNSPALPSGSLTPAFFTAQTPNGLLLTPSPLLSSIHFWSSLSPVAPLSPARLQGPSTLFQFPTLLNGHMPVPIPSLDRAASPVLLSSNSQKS
# Method in brief: as §1
sequence,measurement,setting,value
GATGTA,binding signal,[1],"1.29 fold enrichment (6-mer frequency, TF over GST control)"
same,binding signal,[2],"1.46 fold enrichment (6-mer frequency, TF over GST control)"
same,binding signal,[3],"1.21 fold enrichment (6-mer frequency, TF over GST control)"
same,binding signal,[4],"1.27 fold enrichment (6-mer frequency, TF over GST control)"
same,binding signal,[5],"1.26 fold enrichment (6-mer frequency, TF over GST control)"
same,binding signal,[6],"1.38 fold enrichment (6-mer frequency, TF over GST control)"
same,binding signal,[7],"1.3 fold enrichment (6-mer frequency, TF over GST control)"
same,binding signal,[8],"1.31 fold enrichment (6-mer frequency, TF over GST control)"
same,binding signal,[9],"1.35 fold enrichment (6-mer frequency, TF over GST control)"
